Source: PubChem (several laboratories)
HGIII-sPLA2 inh: human group III sPLA2 inhibitors, primary screen, biochemical, QFRET, BODIPY PC-A2 liposome substrate. Group 3 secretory phospholipase A2 (Homo sapiens), Q9NZ20. QFRET BODIPY PC-A2 liposome hydrolysis, fluorescence. inhibition, % at 12.2 µM. hit rate 0.56% among 370,000;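 active = inhibition above mean plus 3 SD of compounds lying within the high and low control bounds, cut at about 19% in these data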;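 note: 0% = median of test compound wells and 100% = no enzyme DMSO wells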
ADAM10 inh: human ADAM10 inhibitors, primary screen, biochemical, QFRET, HTS. inhibition, % at 7 µM. recombinant ADAM10, EDANS/DABCYL FRET peptide cleavage, 3 h. Disintegrin and metalloproteinase domain-containing protein 10 (Homo sapiens), O14672. hit rate 0.62% among 370,000;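 active = inhibition above a per-campaign cutoff equal to the mean of compounds falling between control-based bounds plus 3 SD, cut at about 20% in these data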;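 note: 0% = DMSO wells while the 100% control is not disclosed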
FAS-TE inh: FAS thioesterase domain inhibitors, primary screen, biochemical, fluorescence intensity, uHTS; recombinant FAS-TE, OMFH fluorogenic substrate, fluorescence endpoint; inhibition, % at 15 µM; hit rate 0.67% among 360,000; AID 602261, 2012;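 active = compounds whose normalised, plate-corrected inhibition of enzyme fluorescence in the single-dose primary screen is 50% or more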;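 note: 0% = DMSO with enzyme and 100% = substrate without enzyme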
ADAM17 inh: ADAM17 inhibitors, primary screen, biochemical, QFRET; Disintegrin and metalloproteinase domain-containing protein 17 (Homo sapiens), P78536; recombinant ADAM17, EDANS/DABCYL FRET peptide cleavage; inhibition, % at 6.95 µM; hit rate 0.83% among 370,000;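 active = inhibition above the mean of compounds lying between control limits plus 3 SD, set per campaign, cut at about 8.5% in these data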;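 note: 0% = DMSO-only wells as the low control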
Target sequence (P78536 215-824 limits assumed): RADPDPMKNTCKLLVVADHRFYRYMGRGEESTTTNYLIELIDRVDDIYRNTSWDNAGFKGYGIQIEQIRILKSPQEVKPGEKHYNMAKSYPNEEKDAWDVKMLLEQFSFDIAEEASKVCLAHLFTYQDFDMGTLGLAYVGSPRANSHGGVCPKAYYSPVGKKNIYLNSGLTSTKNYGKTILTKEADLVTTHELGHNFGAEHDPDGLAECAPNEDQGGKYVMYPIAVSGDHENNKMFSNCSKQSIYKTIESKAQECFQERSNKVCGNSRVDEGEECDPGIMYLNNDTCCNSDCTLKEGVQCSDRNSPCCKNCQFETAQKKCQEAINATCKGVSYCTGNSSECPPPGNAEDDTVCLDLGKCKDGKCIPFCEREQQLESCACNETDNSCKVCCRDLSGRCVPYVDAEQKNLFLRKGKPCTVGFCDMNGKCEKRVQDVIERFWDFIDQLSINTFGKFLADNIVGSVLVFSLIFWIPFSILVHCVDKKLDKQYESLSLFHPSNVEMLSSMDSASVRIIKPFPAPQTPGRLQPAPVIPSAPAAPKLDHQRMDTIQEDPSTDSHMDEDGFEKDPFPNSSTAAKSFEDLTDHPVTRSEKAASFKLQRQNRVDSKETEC
NR3A LBD binder: binders of NR3A ligand-binding domain, primary screen, biophysical, differential scanning fluorimetry, uHTS | NR3A LBD differential scanning fluorimetry, Tm shift; 0% = protein alone, 100% = glycine-bound protein | Tm shift relative to glycine control, % at 25 µM | hit rate 2.5% among 340,000;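 active = melting temperature shift of at least 10% of the positive control shift, at one fixed dose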
FAS-TE conf: FAS thioesterase domain inhibitors, confirmation, biochemical, fluorescence intensity, single concentration. shares compounds with FAS-TE inh. recombinant FAS-TE, OMFH fluorogenic substrate. inhibition, % at 15 µM. hit rate 45% among 2,300;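 active = compounds inhibiting the enzyme by at least 50% at 15 µM in any one of the replicates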;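 note: 0% = enzyme with DMSO only and 100% = wells lacking enzyme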
ADAM10 confirm: human ADAM10 inhibitors, confirmation, biochemical, QFRET, triplicate. AID 743208, 2013. inhibition, % at 6.95 µM. ADAM10 QFRET peptide cleavage, EDANS fluorescence. hit rate 1% among 2,100. shares compounds with ADAM10 inh;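 active = inhibition above about 20% chosen separately for each screening run, limit read from the data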;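 note: 0% = DMSO wells and 100% = marimastat wells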
ADAM17 counter: ADAM17 inhibitors, counter-screen for ADAM10 exosite inhibitor project, biochemical, QFRET, high throughput; shares compounds with ADAM10 inh; ADAM17 QFRET peptide cleavage, EDANS fluorescence; inhibition, % at 6.95 µM; hit rate 0.5% among 2,100;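 active = mean triplicate inhibition above the solvent-only control wells' mean plus 3 SD, cut at about 12% in these data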;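 note: 0% = DMSO wells and 100% = marimastat wells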
ADAM10 ctr: ADAM10 inhibitors, counter-screen for ADAM17 exosite inhibitor project, biochemical, FRET, human ADAM10; hit rate 47% among 2,900; recombinant ADAM10, EDANS/DABCYL FRET peptide cleavage, 3 h; inhibition, % at 6.95 µM; shares compounds with ADAM17 inh; AID 743256, 2014;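 active = mean inhibition over the triplicate runs exceeds the activity threshold set in the earlier primary screen, cut at about 20% in these data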;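 note: 0% = DMSO wells and 100% = marimastat wells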
ADAM17 confirm: ADAM17 inhibitors, hit retest, confirmation, biochemical, QFRET peptide cleavage. inhibition, % at 6.95 µM. shares compounds with ADAM17 inh. hit rate 65% among 2,900. recombinant ADAM17, EDANS/DABCYL QFRET peptide cleavage;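 active = mean inhibition across replicates above the hit cutoff set in the primary screen, cut at about 8.5% in these data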;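 note: 0% = DMSO wells and 100% = marimastat wells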
* hit, by the source's call; i = inactive; nt = no result shown. In the library only some 4.3% were active in any assay of this set; here they are far more common.

SMILES | HGIII-sPLA2 inh | ADAM10 inh | FAS-TE inh | ADAM17 inh | NR3A LBD binder | FAS-TE conf | others
CCOC(=O)[C@]12Cc3cc4ccccc4cc3[C@H]1N(Cc1ccccc1)C(=O)c1ccccc12 | -7 | 4 | 61* | 0 | nt | 13
CCOC(=O)[C@]12Cc3cc4ccccc4cc3[C@H]1N(Cc1ccccc1)C(=O)c1cc(OC)ccc12 | 0 | 0 | 65* | 2 | nt | 20
CCOC(=O)[C@]12Cc3cc(OC)ccc3[C@H]1N(C1CCCCC1)C(=O)c1ccccc12 | -3 | -6 | 77* | -2 | nt | 72*
c1cnc(N2CCNCC2)nc1 | 13 | -6 | -6 | -5 | 7 | nt
COc1cccc(C(c2nnnn2-c2ccc3c(c2)OCCO3)N2CCC(n3c(=O)[nH]c4ccccc43)CC2)c1OC (stereo unspecified) | -4 | 21* | 72* | 4 | nt | 0 | ADAM10 confirm=7;ADAM17 counter=1
Cc1ccccc1-c1ccc2c(c1)C1c3c(-c4ccccc4)nnn3-c3ccccc3C(=O)N1CC2 (stereo unspecified) | -2 | -1 | 79* | -3 | nt | 13
CCOC(=O)[C@]12Cc3cc(C)ccc3[C@H]1N(C)C(=O)c1ccccc12 | 3 | -14 | 6 | -3 | nt | nt
O=C(Nc1ccc(Cl)cc1)OC1CN2CCC1CC2 (stereo unspecified) | -10 | 11 | -2 | 1 | 8 | nt
O=C1NC(=S)NC(=O)C1c1ccccc1 | 8 | -12 | -2 | -5 | -1 | nt
O=c1[nH]c2ccccc2n1C1CCN(C(c2ccccc2OC(F)(F)F)c2nnnn2-c2ccc3c(c2)OCCO3)CC1 (stereo unspecified) | -8 | 33* | 83* | 15* | nt | 19 | ADAM10 confirm=11;ADAM17 counter=2
O=C(NCc1ccccc1)c1cccn(Cc2ccccc2)c1=O | -5 | -105 | 3 | -34 | -1 | nt
Cc1[nH]n(-c2ccccc2)c(=O)c1C(c1ccc([N+](=O)[O-])cc1)c1c(C)[nH]n(-c2ccccc2)c1=O | nt | nt | 85* | nt | 8 | 79*
Cc1cc(=O)oc2cc(OCC(=O)N3CCN(C(C)c4ccccc4)CC3)c(Cl)cc12 (stereo unspecified) | -13 | i | 60* | i | -1 | 67*
CSc1nc(N)c(N=Nc2ccc([As](=O)(O)O)cc2)c(=O)[nH]1 | 3 | -8 | 54* | 9.1* | -2 | 59*
O=C(NC1CN2CCC1CC2)c1ccc(Cl)cc1 (stereo unspecified) | -5 | -8 | nt | -3 | nt | nt
O=c1[nH]c2ccccc2n1C1CCN(C(c2cc3ccccc3o2)c2nnnn2Cc2ccccc2)CC1 (stereo unspecified) | -20 | 23* | 61* | 8 | nt | -2 | ADAM10 confirm=10;ADAM17 counter=3
CCN(CC)CCCN=Cc1c(O)n(-c2ccccc2F)c(=O)[nH]c1=O | -9 | -4 | -4 | -4 | 1 | nt
CC(C)C[C@@H]1COc2cccc(N3CCN(C)CC3)c2S(=O)(=O)N1 | 0 | -7 | -10 | -5 | nt | nt
O=C(NCCN1CCC2(CC1)C(=O)NCN2c1ccccc1)c1ccc(F)c(F)c1 | 5 | -8 | nt | -6 | nt | nt
OC1CN2CCC(O)C2C(O)C1O (stereo unspecified) | 0 | -8 | nt | -1 | nt | nt
N#CCC[C@@H]1CC[C@]2(CCCN(Cc3ccncc3)C2)O1 | 3 | -5 | nt | -4 | nt | nt
COc1ccc2nc(-c3ccc(CN4CCC(n5c(=O)[nH]c6cc(Cl)ccc65)CC4)cc3)c(-c3ccccc3)nc2c1 | 5 | -111 | nt | -25 | nt | nt
O=c1[nH]c2ccccc2n1C1CCN(C(c2cccs2)c2nnnn2-c2ccc3c(c2)OCCO3)CC1 (stereo unspecified) | -18 | 20* | 63* | 7 | nt | 15 | ADAM10 confirm=8;ADAM17 counter=2
c1ccc(-c2cc(-c3ccccc3)[n+](-c3ccccc3)c(-c3ccccc3)c2)cc1 | 6 | -1 | -5 | -2 | -1 | nt
O=C1NCN(c2ccccc2)C12CCN(C(c1cccc3ccccc13)c1nnnn1Cc1ccccc1)CC2 (stereo unspecified) | -4 | 21* | 79* | 9.9* | nt | 4 | ADAM10 confirm=11;ADAM17 counter=4;ADAM10 ctr=41*;ADAM17 confirm=17*
COc1ccc(-n2nnnc2C(c2cccc3ccccc23)N2CCC3(CC2)C(=O)NCN3c2ccccc2)cc1 (stereo unspecified) | -8 | 21* | 84* | 9 | nt | 16 | ADAM10 confirm=10;ADAM17 counter=3
O=C(NCCN1CCC2(CC1)C(=O)NCN2c1ccccc1)c1cccnc1Cl | 5 | -14 | nt | -2 | nt | nt
CCC(C)OC(=O)c1c(N)n(Cc2cccs2)c2nc3ccccc3nc12 (stereo unspecified) | -7 | i | 10 | i | 1 | nt
COc1ccc(C(c2nnnn2-c2c(C)cccc2C)N2CCC(n3c(=O)[nH]c4ccccc43)CC2)cc1 (stereo unspecified) | 3 | 23* | 62* | 9.7* | nt | 35* | ADAM10 confirm=6;ADAM17 counter=2
CCOC(=O)[C@]12Cc3cc(Cl)ccc3[C@H]1N(C1CCCCC1)C(=O)c1ccccc12 | nt | nt | 77* | nt | nt | 71*
